Sampled rows, rich in hits. Any-hit rate of the full collection: about 12%.
G9a block = blocks human histone lysine methyltransferase G9a; Q96KQ7; G9a H3K9 monomethylation, AlphaScreen, 2 h; Potency, µM (top dose mostly 102 µM), for inactives: at the highest dose activity, negative = inhibition, most hits filed as inhibitors; actives 8.8% (n = 350,000); AID 504332; also: % is scaled to controls: 0 for no effect and ±100 for the full control effect; nearly all actives have a fitted effect of over 75% in size
Target sequence (Q96KQ7 913-1193 limits assumed): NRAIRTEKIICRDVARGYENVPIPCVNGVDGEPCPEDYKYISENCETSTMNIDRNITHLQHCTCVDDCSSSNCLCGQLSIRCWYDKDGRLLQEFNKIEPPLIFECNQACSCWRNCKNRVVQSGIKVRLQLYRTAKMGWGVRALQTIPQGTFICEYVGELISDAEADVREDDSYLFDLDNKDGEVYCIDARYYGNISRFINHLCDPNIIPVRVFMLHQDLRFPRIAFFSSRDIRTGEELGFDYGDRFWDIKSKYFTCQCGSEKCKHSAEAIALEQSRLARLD
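AlphaScreen detection with an anti-monomethyl H3K9 antibody quantified product after a 2 h room-temperature reaction containing 500 nM biotinylated H3K9 peptide, 20 µM SAM and 20 nM enzyme, which had been preincubated 15 min with compound.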
BAZ2B inh = blocks human BAZ2B. AlphaScreen BAZ2B-H3K14Ac peptide displacement. Potency, µM (highest dose often 114 µM), without a hit: at the highest dose activity change, negative = inhibition, actives largely listed as inhibitors. actives 4.4% (n = 360,000); also: % is scaled to controls: 0 for no effect and ±100 for the full control effect; nearly all actives have a fitted effect of over 60% in size
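Compounds, titrated to a top concentration of 110 uM, were incubated 30 min at room temperature with preformed BAZ2B/acetyl-K14 H3 peptide complex (50 nM each). Proximity signal was measured by AlphaScreen after 20 min with beads.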
HP1b binding inh = inhibitors of HP1-beta chromodomain binding to methylated histone tails; P83916; AlphaScreen HP1-beta / biotin-H3K9me3 peptide binding; Potency, µM (doses to about 114 µM), for inactives: at the top dose activity change, negative = inhibition, hits mostly inhibitors; actives 0.56% (n = 390,000); AID 540317; also: nearly all actives have a fitted effect of over 70% in size
Target sequence (P83916 whole entry, looked up): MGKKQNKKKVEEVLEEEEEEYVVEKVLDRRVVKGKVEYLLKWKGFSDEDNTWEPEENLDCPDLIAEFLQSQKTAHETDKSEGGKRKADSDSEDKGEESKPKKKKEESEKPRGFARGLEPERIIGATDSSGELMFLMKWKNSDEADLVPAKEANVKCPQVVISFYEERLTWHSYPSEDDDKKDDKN
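HP1-beta protein (50 nM final) preincubated 30 min at room temperature with biotinylated H3(1-18)K9me3 peptide (50 nM) in PBS pH 7.4, 0.01% Tween-20, then compound added for 30 min. AlphaScreen streptavidin donor/nickel chelate acceptor beads (10 ug/mL final), 30 min dark, luminescence read.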
Sfp inh = inhibitors of Bacillus subtilis Sfp phosphopantetheinyl transferase; Q9F4F7; Biochemical Sfp PPTase activity, qHTS; Potency, µM, for inactives: largest response in the series, negative = inhibition, hits mostly inhibitors; actives 3.5% (n = 310,000);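 also: the enzyme is Sfp with the accession as filed and its product quenches rhodamine fluorescence; 0% = enzyme reaction without inhibitor and -100% = no enzyme wells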
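Fluorescence-quenching assay with 15 nM Sfp, 5 uM rhodamine-CoA and 12.5 uM BHQ-2-labelled ybbR peptide in pH 7.6 Hepes/MgCl2 buffer. Enzyme was pre-incubated with compound for 15 min at room temperature. Rate was taken from the 30-min fluorescence change (525/598 nm).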
JMJD2A Tudor inh = JMJD2A Tudor domain (human) inhibition. O75164. AlphaScreen JMJD2A-Tudor / H3K4me3 peptide binding. Potency, µM (doses to about 114 µM), without a hit: at the highest dose activity change, negative = inhibition, usual class: inhibitors. actives 4.4% (n = 390,000). AID 504339; also: % is scaled to controls: 0 for no effect and ±100 for the full control effect; nearly all actives have a fitted effect of over 50% in size
An asterisk follows results filed as active; u = inconclusive; x = not tested or not shown; ! = repeats disagree; [ ] = another dose, or the depositor's remark. Calls follow the shape of the dose curve; as a rule, active = well fitted curve in the direction sought with a large enough effect; inconclusive = small, poorly fitted or top-dose-only effect, or another doubt; inactive = no such curve, though single readings can be large; an effect the other way counts as inactive or inconclusive. Potency is read from the fitted curve at half-maximal effect.

SMILES	G9a block	BAZ2B inh	HP1b binding inh	Sfp inh	JMJD2A Tudor inh
Cc1ccc(NCC(=O)N/N=C/c2cccc(Oc3ccccc3)c2)cc1	u	u	4.8%	14.2%	-31.1%
Cc1ccc(C)c(S(=O)(=O)N2CCN(C(=O)c3cc(S(=O)(=O)NCc4ccccc4)ccc3C)CC2)c1	x	-4.8%	17.2%	2.9%	-22.1%
CCOc1ccc(/C=N/Nc2nc(=O)[nH]nc2C)cc1OC	-34.5%	-2.0%	28.9%	25.1µM*	u
CC1(C)Cc2c(cnn2-c2ccccc2)-c2c1c1ccccc1n2CC(O)CCl (stereo not given)	u	u	-24.0%	16.6%	u
CCCCc1nc2sc3c(=O)[nH]cnc3c2c2c1CCCC2	x	2.8%	21.1%	7.8%	-5.6%
Cc1ccc(N=Nc2c(N)nn(-c3ccccc3)c2N)cc1	-50.0%[59 µM]	50.1µM*	u	-11.7%	35.5µM*
CCOCCCNc1nc(=S)[nH]c2cc(OC)c(OC)cc12	35.5µM*	u	24.6%	-3.0%	u
O=C(O)C(Cc1c[nH]c2ccccc12)N1C(=O)C2C3c4ccccc4C(c4ccccc43)C2C1=O (stereo not given)	25.1µM*	u	17.5%	20.5%	-11.4%
O=C(CN1CCOCC1)Nc1ccc(Oc2ccc(NC(=O)CN3CCOCC3)cc2)cc1	11.2µM*	-3.4%	23.7%	13.4%	-4.4%
CN1CCN(S(=O)(=O)c2ccc(C#N)cc2)C(c2ccccc2)C1 (stereo not given)	u	-3.9%	46.5%	x	8.4%
COc1ccc(/C=N/NC(=O)c2ccc(N(C)S(=O)(=O)c3ccccc3)cc2)c(OC)c1	-38.8%	4.0%	19.9%	19.3%	-16.6%
O=C(CCCN1C(=O)C(c2ccccc2)Oc2cccnc21)NCc1ccccc1Cl (stereo not given)	13.4%[59 µM]	-3.8%	32.0%	-4.5%	-3.4%
COc1ccc(/C=C(/C#N)c2nc(-c3ccc(-c4ccccc4)cc3)cs2)cc1OC	u	-14.3%	38.3%	x	-22.9%
CCOc1ccc(NC(=O)c2cc(C)nc3c2c(C)nn3-c2cccc(F)c2)cc1	-6.8%[59 µM]	9.0%[57.1 µM]	22.0%	x	4.5%
COc1ccc(-c2nc(CS(=O)CC(=O)NCc3ccc(Cl)cc3)c(C)o2)cc1 (stereo not given)	39.8µM*	-28.9%	6.2%	10.3%	-26.4%
O=C(NNc1ncc(C(F)(F)F)cc1Cl)c1c(Cl)cccc1Cl	15.0%[59 µM]	-5.1%	30.9%	20.5%	-13.5%
CN(C(=O)CSc1nc(-c2ccccc2)cn1N)C(c1ccccc1)c1ccccc1	17.8µM*	44.7µM*	-25.7%	8.2%	u
COc1ccc(N2CCN(C(CNC(=O)C(=O)NCc3cccs3)c3ccco3)CC2)cc1 (stereo not given)	39.8µM*	u	-0.9%	0.9%	-8.1%[11.4 µM]
S=c1[nH]cc(-c2ccccc2)n1-c1ccccc1	0.891µM*	u	-19.6%	44.7µM*	28.2µM*
CCC1CCCCN1c1nc(-c2ccncc2)nc2ccccc12 (stereo not given)	13.7%	1.9%	39.4%	-17.2%	-7.9%
CCN(CC)C(=O)c1sc2nc(-c3ccc(OC)cc3)cn2c1C	u	-38.9%	-4.3%	-2.8%	-19.4%
O=C(c1ccc(CS(=O)(=O)c2c(Cl)cccc2Cl)o1)N1CCN(c2ccccc2)CC1	-47.0%[59 µM]	u	10.2%	x	-32.0%
COc1ccc(Cn2nnnc2C(c2ccc(N(C)C)cc2)N2CCC(C)CC2)cc1 (stereo not given)	-120.6%[59 µM]	28.2µM*	-48.4%	0.3%	44.7µM*
CCOC(=O)c1[nH]c2ccccc2c1NC(=O)c1ccc(S(=O)(=O)N(C)C)cc1	-21.9%	2.7%	44.6%	15.3%	-24.8%
CN(C(=O)c1ccc(S(=O)(=O)c2cccc(Cl)c2)c([N+](=O)[O-])c1)C1CCCCC1	31.6µM*	-35.9%	-7.6%	6.8%	u
SMILES	G9a block	BAZ2B inh	HP1b binding inh	Sfp inh	JMJD2A Tudor inh
CCOC(=O)C(=O)NNc1cccc(C)c1C	0.631µM*	1.0%	15.5%	-1.3%	-12.9%
Cc1cc(OCCOCCN(C)C)ccc1Cl	u	u	u	-29.4%	28.2µM*
O=C(NC(Cc1ccccc1)C(=O)O)/C(=C\c1ccc(Cl)cc1)NC(=O)c1ccco1 (stereo not given)	79.4µM*	-15.1%	44.6%	18.2%	-8.3%
Cc1ccc([N+](=O)[O-])c(OCCN2CCc3ccccc3C2)c1	10µM*	50.1µM*	u	-27.8%	20µM*
CC1CCC(C(=O)NC(C(=O)N2CCC(N3CCCCC3)CC2)C(C)C)CC1 (stereo not given)	10.3%	1.7%	35.0%	20.2%	14.7%
COc1cccc(/C(O)=C2/C(=O)C(=O)N(Cc3ccco3)C2c2ccncc2)c1 (stereo not given)	28.2µM*	u	33.1%	-24.4%	u
O=C(/C=C/c1ccc(O)c(O)c1)OC(Cc1ccc(O)c(O)c1)C(=O)O (stereo not given)	3.55µM*	39.8µM*	u	79.4µM*!	12.6µM*
Nc1nc(Cl)nc2c1ncn2[C@@H]1O[C@H](COP(=O)(O)OP(=O)(O)OP(=O)(O)O)[C@@H](O)[C@H]1O	26.7µM*	x	x	x	x
Oc1c(C=Nc2ccccc2Cl)[nH]c2ccccc12	8.91µM*	-13.4%	-22.2%	u	u
COc1cccc2sc(NNC(=O)COc3ccccc3)nc12	u	-9.3%	34.2%	u	-19.4%
COc1ccc(-c2noc(-c3cc(C(C)C)[nH]n3)n2)cc1	3.3%[59 µM]	0.1%	10.0%	x	-18.8%
COc1cccc(C(=O)N/N=C(\C)CC(=O)Nc2ccc(N(C)C)cc2)c1	x	56.2µM*	17.6%	-6.0%	-27.7%
O=C(Nc1cccnc1)c1ccc(Cl)c(S(=O)(=O)N2CCCCCC2)c1	21.3%[59 µM]	-0.3%	4.8%	0.4%	-27.6%
Cc1ccc(OCCCCn2nnc3sc4c(c3c2=O)CCC(C)C4)cc1 (stereo not given)	u	u	69.7%	x	-21.4%
O=C(O)C1(Nc2ccccc2)CCCC1	x	x	-17.6%	x	-0.7%
O=S(=O)(c1ccc(S(=O)(=O)N2CCCC2)cc1)N1CCCCC1	-20.8%	-10.2%	10.7%	2.1%	-6.1%
COc1ccc(C(=O)CSc2ccc(-c3ccco3)nn2)cc1	22.4µM*	50.1µM*	21.6%	15.8µM*	-31.9%

Source: PubChem BioAssay (National Center for Advancing Translational Sciences (NCATS))
